PubChem BioAssay AID604 (The Scripps Research Institute Molecular Screening Center, 2007)
The whole screen tested about 60,000 compounds, of which about 210 (0.35%) were called active. This excerpt belongs to a sample that is enriched for actives. Unmarked numbers belong to inactive results.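 The calls were made as follows: active = inhibition above the screen-wide mean inhibition plus 3 SD (cut at about 18% in these data); inactive = the rest.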

What follows are molecules tested against Rho-associated protein kinase 2 (Homo sapiens) (UniProt O75116) (assay: inhibitors of human ROCK2 kinase, primary screen, biochemical, high-throughput, luminescence (AID 604;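 also: plate controls were DMSO wells for no effect and Y-27632 control wells after no-enzyme background subtraction for full effect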)). Settings: purified ROCK2, Kinase-Glo ATP depletion luminescence; at 6 µM; active compounds read high.
Rho-associated protein kinase 2 (Homo sapiens), sequence (O75116 whole entry, looked up): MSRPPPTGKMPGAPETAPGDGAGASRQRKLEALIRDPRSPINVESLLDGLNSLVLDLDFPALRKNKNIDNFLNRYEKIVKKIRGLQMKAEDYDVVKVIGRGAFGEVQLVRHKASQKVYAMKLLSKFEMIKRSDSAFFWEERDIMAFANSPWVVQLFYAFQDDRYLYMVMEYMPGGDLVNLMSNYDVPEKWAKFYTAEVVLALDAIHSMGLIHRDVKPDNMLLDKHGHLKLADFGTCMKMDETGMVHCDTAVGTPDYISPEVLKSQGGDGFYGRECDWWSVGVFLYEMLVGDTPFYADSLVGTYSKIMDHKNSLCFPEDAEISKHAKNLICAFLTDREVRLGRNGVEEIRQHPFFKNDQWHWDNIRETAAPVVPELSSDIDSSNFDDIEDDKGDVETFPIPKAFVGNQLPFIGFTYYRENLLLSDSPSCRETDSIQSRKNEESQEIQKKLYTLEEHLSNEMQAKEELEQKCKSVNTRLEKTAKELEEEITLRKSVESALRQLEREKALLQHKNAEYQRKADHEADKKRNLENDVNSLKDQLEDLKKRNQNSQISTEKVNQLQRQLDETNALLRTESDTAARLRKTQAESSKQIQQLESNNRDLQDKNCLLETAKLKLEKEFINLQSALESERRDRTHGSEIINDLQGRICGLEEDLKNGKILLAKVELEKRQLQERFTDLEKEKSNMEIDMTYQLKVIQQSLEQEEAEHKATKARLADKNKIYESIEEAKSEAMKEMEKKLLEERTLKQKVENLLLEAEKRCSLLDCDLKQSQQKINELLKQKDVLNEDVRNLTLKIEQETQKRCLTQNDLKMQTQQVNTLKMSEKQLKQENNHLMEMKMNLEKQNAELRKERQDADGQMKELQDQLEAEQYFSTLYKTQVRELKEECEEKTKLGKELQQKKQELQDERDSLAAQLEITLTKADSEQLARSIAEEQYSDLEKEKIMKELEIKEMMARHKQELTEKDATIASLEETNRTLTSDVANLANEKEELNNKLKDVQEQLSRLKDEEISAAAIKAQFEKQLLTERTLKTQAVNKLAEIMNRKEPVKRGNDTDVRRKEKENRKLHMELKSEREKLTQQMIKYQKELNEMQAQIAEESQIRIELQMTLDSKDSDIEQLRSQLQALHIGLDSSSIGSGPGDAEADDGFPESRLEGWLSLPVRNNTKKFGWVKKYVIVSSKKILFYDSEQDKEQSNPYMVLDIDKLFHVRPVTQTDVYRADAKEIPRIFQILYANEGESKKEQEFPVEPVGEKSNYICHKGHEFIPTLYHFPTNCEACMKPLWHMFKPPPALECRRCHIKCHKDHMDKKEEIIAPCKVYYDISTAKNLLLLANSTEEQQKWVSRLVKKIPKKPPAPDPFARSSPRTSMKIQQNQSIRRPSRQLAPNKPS

Compound | inhibition
CCCC(=O)N1CCc2[nH]c3ccccc3c2C1 | 14.9%
CC1(C)C2CCC1(C)C(OC(=O)CCn1ccnc1)C2 (stereo not given) | 6.6%
COc1ccc(-n2c(SCC(=O)Nc3ccc4c(c3)OCO4)nnc2C(C)N2CCCCC2)cc1 (stereo not given) | 1%
Cc1noc(C)c1COC(=O)Cn1c(C)nc2ccccc21 | 5.1%
Cc1nonc1OCCn1nnnc1N | 4%
COC(=O)C(C)n1cnc2c(nnn2-c2cccc(Cl)c2)c1=O (stereo not given) | 7.7%
COc1ccc(C2CC(c3ccc(C)cc3)Nc3nc(N)nn32)cc1 (stereo not given) | -2.6%
Cc1c(NC(=O)C(C)OC(=O)c2cc3c4ccccc4n(C)c3s2)c(=O)n(-c2ccccc2)n1C (stereo not given) | 5.5%
Cc1cccc(OCc2nnc(SCC(=O)N3CCN(C(=O)c4ccco4)CC3)n2C)c1C | 3.2%
O=C(CSc1nnc2scc(-c3ccc(F)cc3)n12)NCc1ccco1 | 2.1%
O=C(c1ccco1)N1CCN(C(=O)C2c3ccccc3Oc3ccccc32)CC1 | -3.5%
O=c1[nH]c(=O)n(Cc2ccco2)c2c1C(C(F)(F)F)(C(F)(F)F)N=C(c1ccco1)N2 | 5%
CCNS(=O)(=O)c1ccc(NC(=O)Nc2cccc(OC)c2)cc1 | 2.5%
CS(=O)(=O)c1ccc2nc(NC(=O)C3CCCCC3)sc2c1 | 6.5%
O=C(CC1N=C2c3ccccc3N=C(SCc3ccccc3Cl)N2C1=O)NCc1ccco1 (stereo not given) | 2.8%
CCCCN(C)C(=O)c1ccc2c(c1)N(CC)C(=O)c1ccccc1S2(=O)=O | -4.8%
NC(=O)Cn1c(=O)oc2ccccc21 | -2%
CC(C)n1c(NCc2c[nH]c3ccccc23)nc2ccccc21 | 2.4%
Cc1ccc(S(=O)(=O)c2nc(NCCCn3ccnc3)sc2Cl)cc1 | 1.7%
COC(=O)c1[nH]c2ccccc2c1NS(=O)(=O)c1ccc(OC)cc1OC | 5.9%
O=C(CSc1ncccn1)NCCc1ccccc1 | 6.2%
NC(=O)C1CCN(C2OC(=O)c3ccccc32)CC1 (stereo not given) | 7.4%
CC1Cc2ccccc2N1C(=O)CSc1nnc(-c2ccc(S(=O)(=O)N3CCCCC3)cc2)o1 (stereo not given) | -4.4%
CCOC(=O)NC(C(F)(F)F)(C(F)(F)F)P(=O)(c1ccccc1)c1ccccc1 | 3.9%
COc1ccc(N2C(=O)CC(N3CCC(C(N)=O)CC3)C2=O)cc1 (stereo not given) | -1.8%

Compound | inhibition
Cc1noc(C)c1S(=O)(=O)N1CCCC(C(=O)Nc2nccs2)C1 (stereo not given) | 3.5%
Cc1occc1C(=O)N1CCCc2ccccc21 | 1%
Cc1nc(-c2ccc(NC(=O)c3cccs3)cc2)cs1 | -25%
Cc1c(C(=O)N2CC(C)OC(C)C2)sc2nc(-c3ccccc3)cn12 (stereo not given) | 8.6%
Cn1c(=O)c2c(n(Cc3ccccc3)c1=O)NC(=O)C2CC(=O)N1CCc2ccccc2C1 (stereo not given) | 6.4%
CCCC(=O)Nc1ccc(Cl)c(NC(=O)c2ccc(Br)o2)c1 | -0.6%
OCCNCCCCOc1ccccc1F | 5.9%
CC(C)NS(=O)(=O)c1ccc(CCC(=O)N2CCOCC2)cc1 | 1.3%
CCOc1ccccc1N(CC(=O)NC1CCCCC1)C(=O)CCCC(=O)Nc1ccccn1 | 4.8%
COc1cc(N=Cc2c(O)[nH]c3ccccc23)cc(OC)c1OC | 58.4% (active)
O=C1CC(c2ccccc2)CC(O)=C1C=NCCN1CCOCC1 (stereo not given) | 3.3%
Brc1cnc(N2CCCC2)nc1N1CCCCC1 | 2%
O=C(c1ccco1)N1CCN(C(=O)C2CC(c3ccc(F)cc3)=NO2)CC1 (stereo not given) | 1.1%
O=C(c1ccc(S(=O)(=O)N2CCOCC2)cc1)N1CCN(c2ccccc2)CC1 | 2.3%
C[C@H](NC(=O)NCCc1ccccc1)C(=O)O | 4.7%
Cc1cccc(NC(=O)CSc2nnc(CCCCCNC(=O)OC(C)(C)C)o2)c1C | 3.8%
O=C(C1=C(O)C(=O)N(c2ncccn2)C1c1cccs1)c1ccco1 (stereo not given) | -11.1%
Cc1ccc(O)c(NC(=O)COc2cc(C)ccc2C)c1 | 3.2%
CS(=O)(=O)N(Cc1nc2sc3c(c2c(=O)[nH]1)CCCC3)C1CCCCC1 | -12.6%
O=[n+]1c2c(n([O-])c3cc(Br)ccc31)CCC2 | -5%
CC(=O)Cc1nsc(NC(=O)c2ccc(COc3ccc(C)cc3)o2)n1 | 2.4%
CN(C)Cc1c(O)ccc2occ(C(O)c3ccccc3)c12 (stereo not given) | 2%
CCOC(=O)CSc1nnc(-c2cccc(Br)c2)o1 | 2.1%
Cc1nn(-c2ccccc2)c2[nH]c(C(F)(F)F)cc(=O)c12 | -0.3%
COc1ccc(OC)c2sc(NC(=O)C3COc4ccccc4O3)nc12 (stereo not given) | -3.1%

Compound | inhibition
O=C(Nc1nc(-c2ccncc2)cs1)C1COc2ccccc2O1 (stereo not given) | 114% (active)
C=CCn1cnc2scc(-c3ccccc3)c2c1=O | 1.2%
CCN(CC)CCN1C(=O)C(=O)/C(=C(/O)c2ccc(OC)c(OC)c2)C1c1ccccn1 (stereo not given) | 1.6%
O=C(CC1Oc2ccccc2NC1=O)NCCCN1CCN(Cc2ccccc2)CC1 (stereo not given) | 0.1%
Cc1ccc2[nH]c(=O)c(COC(=O)c3ccccn3)cc2c1 | 6.5%
CC1=C(C(=O)OCc2ccccc2)C(c2ccco2)n2ncnc2N1 (stereo not given) | -9.2%
CCOc1cc(S(=O)(=O)NCc2ccc3c(c2)OCO3)ccc1F | 0.8%
CCN(CC)C(=O)CSc1nnc(-c2ccc(S(=O)(=O)NCc3ccccc3Cl)cc2)o1 | 1.9%
Cc1cc(N=CC2=C(O)CCCC2=O)no1 | 4.3%
COc1cccc(N2CCN(C(=O)C3CCCN(S(=O)(=O)c4cnc[nH]4)C3)CC2)c1 (stereo not given) | 3.3%
O=C(NCc1cccnc1)c1ccc(CS(=O)(=O)c2ccc(Br)cc2)o1 | 1.6%
O=C(NCCCN1CCN(Cc2ccccc2)CC1)C1CCN(S(=O)(=O)N2CCCC2)CC1 | 2.6%
CCOC(=O)N1CCC(NC(=O)Cn2cc3c(n2)CCCCC3)CC1 | 9%
COc1cc(=O)[nH]c(=O)n1C(=O)Cc1ccccc1 | -0.6%
CCc1nnc(NC(=O)CCC(=O)O)s1 | -4.5%
O=C1C=C(NCCNc2c(F)c(F)c(CO)c(F)c2F)CCC1 | 1.5%
CCOCCCNC(=O)c1c[nH]c2cc(C)ccc2c1=O | -0.3%
COc1ccc(N2C(=O)C3CCCN3C2c2cccs2)cc1 (stereo not given) | -2.8%
CC(C)Cc1ccc(S(=O)(=O)N2CCN(C(=O)c3ccco3)CC2)cc1 | 8%
N#CCCN1CCN(S(=O)(=O)c2ccc(S(=O)(=O)NC3CC3)cc2)CC1 | 1.7%
CC(=O)N1CSCC1C(=O)O (stereo not given) | 2.3%
C=CCn1c(=S)[nH]c2nc3c(cc2c1=O)COC(C)(C)C3 | 8%
Cc1ccsc1-c1nc(CSCC(=O)NCCN2CCCC2)c(C)o1 | -0.8%
Cc1cc(NC(=O)CCC(=O)N(c2cccc(F)c2)C(C(=O)NC2CCCC2)c2ccncc2)no1 (stereo not given) | 4%
CN1CCN(CC(O)COCc2ccc3c(c2)OCO3)CC1 (stereo not given) | 5.7%

Compound | inhibition
N#CCCn1cnc2ccccc21 | 0.3%
O=C(CN(Cc1ccccc1)C(=O)c1ccc2c(c1)OCCO2)NCc1ccc2c(c1)OCO2 | 5.9%
CNC(=O)C1CC(=O)N(Cc2ccc3c(c2)OCO3)C(=Nc2ccc(F)cc2)S1 (stereo not given) | -7.4%
CCc1c(C)nc(N2CCN(Cc3ccccc3)CC2)[nH]c1=O | -0.6%
COc1cccc(-c2nn(C)c3sc(C(=O)N4CCN(c5ccccc5)CC4)cc23)c1 | 6.1%
O=C1CCCC2=C1C(c1cccs1)n1nc(SCc3ccccc3)nc1N2 (stereo not given) | 2%
Cc1cccc2cc(CN(Cc3nnnn3Cc3ccccc3)C3CCCC3)c(=O)[nH]c12 | -0.6%
Cc1ccccc1CSCC(=O)NC(=O)NC(C)(C)C | 4.6%
COc1ccc2[nH]c3ccc(OC)cc3c2c1 | 5.6%
O=C(O)CCSc1nnc(-c2ccccc2)n1-c1ccccc1 | 2.5%
COc1ccc(-c2[nH]nc3c2C(c2ccncc2)C(C#N)=C(N)O3)cc1 (stereo not given) | -0.8%
COCCN1C(=O)c2oc3c(C)cc(C)cc3c(=O)c2C1c1cccc(O)c1 (stereo not given) | -3%
O=C(Nc1nc(-c2ccc3c(c2)OCO3)cs1)c1ccncc1 | -1.2%
CCOC(=O)C1(c2ccccc2)NC(c2ccc(N(C)C)cc2)C2C(=O)N(C)C(=O)C21 (stereo not given) | 5.3%
Fc1cnc(N2CCOCC2)nc1NCc1ccccc1 | -0.4%
O=C1c2oc3ccccc3c(=O)c2C(c2cccc(O)c2)N1c1ccccn1 (stereo not given) | 1%
COc1ccc(N=Cc2c(O)[nH]c3ccccc23)cc1OC | 36.8% (active)
CCn1c(=N)n(CC(=O)c2cccc(OC)c2)c2ccccc21 | -1.1%
COc1ccc(Cc2nnc(NS(=O)(=O)Cc3ccccc3)s2)cc1 | -0.2%
COc1ccc(C(=O)Nc2c(N)nc(SCC(=O)N3CCC(C)CC3)[nH]c2=O)cc1OC | 1.5%
COC(=O)c1cc(OC)c(OC)cc1NC(=O)C1CCCO1 (stereo not given) | 5.6%
CCCOc1ccc(N2CC(C(=O)Nc3ccccn3)CC2=O)cc1 (stereo not given) | 2.5%
CC(C(=O)N1CCOCC1)N1c2cccc3cccc(c23)S1(=O)=O (stereo not given) | 11.3%
Cc1cc(Nc2ccccc2)n(CCC#N)n1 | 4.6%
CCOC(=O)Cc1csc(NC(=O)CN(C)S(=O)(=O)c2ccc3c(c2)CCC(=O)N3)n1 | 2.4%
